FEN1 inh = human FEN1 inhibition | Potency, µM (titrated, usually from 114 µM), actives largely listed as inhibitors | P39748 | hit rate 0.35% among 390,000 | AID 588795 | Recombinant FEN1 flap cleavage, fluorescence, 15 min; also: nearly all actives have a fitted effect of over 65% in size
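FEN1 at 10 nM preincubated with compounds 15 min at room temperature, then flap DNA substrate added at 50 nM final. Signal read at 0 and 15 min; concentration-response fitted with four-parameter Hill equation.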
POLB inh = blocks human DNA polymerase beta activity; P06746; Pol beta primer extension/strand displacement, fluorescence kinetic; Potency, µM (top dose mostly 114 µM), most hits filed as inhibitors; hit rate 1.3% among 340,000
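10 nM enzyme + cpd, 15 min RT; start with substrate 50 nM final; read 0 min and after 10 min RT. Corrected, normalized data; 4-parameter Hill curve fit.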
POLH inh = blocks human DNA polymerase eta activity; Q9Y253; recombinant Pol eta, fluorescent DNA replication assay; Potency, µM (highest dose often 114 µM), most hits filed as inhibitors; hit rate 1.2% among 390,000
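Fluorescent replication assay: 50 nM final substrate added after a 15 min room-temperature compound preincubation with 10 nM enzyme. Signal taken at 0 min and again at 10 min.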
Pol kappa inh = blocks human DNA polymerase kappa activity. AID 588579. hit rate 0.53% among 400,000. Potency, µM (highest dose often 107 µM), actives largely listed as inhibitors. Q9UBT6. purified Pol kappa, fluorescent DNA synthesis assay, 10 min
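50 nM final substrate added after 15 min RT preincubation of 10 nM Pol kappa with compound; fluorescence read at 0 and 10 min.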
WRN inhibitor = blocks human WRN helicase | Q14191 | WRN helicase unwinding, fluorescent forked duplex, kinetic | Potency, µM (doses to about 114 µM), most hits filed as inhibitors | hit rate 0.46% among 360,000 | AID 651768; also: nearly all actives have a fitted effect of over 55% in size
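WRN at 20 nM final preincubated with compound 15 min at room temperature; reaction started with 100 nM fluorophore/quencher forked duplex oligonucleotide and 2 mM ATP final. Unwinding followed kinetically by red fluorescence (ex 525, em 598 nm).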
POLI inh = inhibitors of human DNA polymerase iota; Q9UNA4; Pol iota fluorescent replication assay, 10 min; Potency, µM (top dose mostly 115 µM), hits mostly inhibitors; hit rate 1% among 390,000; AID 588590
Target sequence (Q9UNA4 whole entry, looked up): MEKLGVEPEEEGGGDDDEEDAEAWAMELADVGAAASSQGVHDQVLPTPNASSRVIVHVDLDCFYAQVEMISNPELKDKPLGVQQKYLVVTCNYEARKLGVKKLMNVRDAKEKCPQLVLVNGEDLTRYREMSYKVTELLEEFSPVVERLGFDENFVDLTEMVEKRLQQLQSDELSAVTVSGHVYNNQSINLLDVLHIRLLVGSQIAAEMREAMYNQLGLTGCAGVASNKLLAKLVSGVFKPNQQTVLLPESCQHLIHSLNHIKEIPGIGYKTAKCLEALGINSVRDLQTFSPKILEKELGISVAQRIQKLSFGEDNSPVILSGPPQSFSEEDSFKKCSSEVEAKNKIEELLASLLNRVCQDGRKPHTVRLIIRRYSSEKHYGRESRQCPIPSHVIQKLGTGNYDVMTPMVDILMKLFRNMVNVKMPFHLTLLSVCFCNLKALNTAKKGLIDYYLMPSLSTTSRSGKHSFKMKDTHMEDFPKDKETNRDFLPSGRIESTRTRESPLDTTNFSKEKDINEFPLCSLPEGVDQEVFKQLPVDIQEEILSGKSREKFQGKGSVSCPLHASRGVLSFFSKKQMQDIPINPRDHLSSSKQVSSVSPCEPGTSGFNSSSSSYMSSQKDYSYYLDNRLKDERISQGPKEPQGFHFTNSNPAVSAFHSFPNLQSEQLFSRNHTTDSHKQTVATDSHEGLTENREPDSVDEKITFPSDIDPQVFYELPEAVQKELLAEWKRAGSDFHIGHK
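Pol iota at 10 nM preincubated 15 min with compounds at room temperature; reaction started with fluorescent substrate, 50 nM final. Fluorescence read kinetically at 0 and 10 min; buffer-only wells as negative control.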
Of the large screens only hits and unclear results are named; the others gave an inactive call. The list is not random: actives were taken first. Their share in the collection is about 2.4%. Calls follow the shape of the dose curve; as a rule, active = well fitted curve in the direction sought with a large enough effect; inconclusive = small, poorly fitted or top-dose-only effect, or another doubt; inactive = no such curve, though single readings can be large; an effect the other way counts as inactive or inconclusive.

O=[N+]([O-])c1ccc2[nH]c(O)c(N=NC(=S)Nc3cccnc3)c2c1	FEN1 inh inconclusive, POLB inh inconclusive, POLH inh inconclusive, Pol kappa inh 89µM, WRN inhibitor inconclusive, POLI inh inconclusive
COc1cc(/C=N/NC(=O)CC#N)cc(Br)c1O	POLI inh 45µM
CCN(c1cc(C)cc(C)c1)S(=O)(=O)c1nnc(NC(=O)c2ccco2)s1	none
O=C(O)C1C2C=CC(O2)C1C(=O)NCCC1=CCCCC1 (configuration not stated)	POLB inh inconclusive, POLH inh 50.1µM, POLI inh inconclusive
CCNc1ncc2nc(-c3cccs3)c(=O)n(Cc3ccc(F)cc3)c2n1	none (no result: FEN1 inh, POLB inh, POLH inh, WRN inhibitor, POLI inh)
CCCCCCCCc1nnc(NC(=O)c2ccco2)s1	POLB inh 35µM
O=C1C=C(O)CC(c2ccc(Cl)cc2)C1 (configuration not stated)	POLB inh 50.1µM, POLH inh inconclusive
COc1cc(OC)cc(C(=O)NCCc2csc(-c3ccc(C(F)(F)F)cc3)n2)c1	none (no result: WRN inhibitor)
O=C(CCC(=O)N1CCN(c2ccc(O)cc2)CC1)c1cccs1	POLB inh inconclusive, POLI inh 71µM
COC(=O)c1ccc(OC(=O)c2ccccn2)cc1	POLB inh inconclusive, POLI inh 18µM
CCOc1ccc(-n2c(SCC(=O)Nc3ccc4c(c3)OCCO4)nc3c([nH]c4ccccc43)c2=O)cc1	none (no result: WRN inhibitor)
O=C(Nc1ccc2nc(-c3ccco3)c(-c3ccco3)nc2c1)N1CCCCCC1	FEN1 inh 50µM, POLB inh 2.2µM, POLH inh 10µM, Pol kappa inh 7.1µM, WRN inhibitor 13µM, POLI inh 3.2µM
CN1OC[C@@H]2CN(C(=O)C(C)(C)C)[C@H](c3ccc(-c4cc5ccccc5o4)cc3)C[C@@H]21	none (no result: FEN1 inh, POLB inh, Pol kappa inh, POLI inh)
COc1cc(SC)ccc1C(=O)N1CCC(Cc2ccccc2)CC1	FEN1 inh inconclusive (no result: POLB inh, POLH inh, WRN inhibitor, POLI inh)
O=C(NCc1ccco1)c1ccc(Cl)c(S(=O)(=O)N2CCCC2)c1	POLH inh inconclusive, POLI inh 35.5µM (no result: POLB inh)
N#C/C(=C\c1ccc(OCc2ccc(C(=O)O)cc2)cc1)C(=O)N1CCOCC1	POLH inh 28.2µM, POLI inh inconclusive
Cc1cnc(CNc2cc(-c3ccoc3)ncn2)cn1	none (no result: FEN1 inh, POLB inh, POLH inh, WRN inhibitor, POLI inh)
CC1CCCC(C)N1/N=C/c1ccc(O)c(O)c1 (configuration not stated)	POLB inh 2.24µM, POLH inh inconclusive, Pol kappa inh 39.8µM, POLI inh inconclusive
Cc1cc(NCCCCCCCNc2cc(C)nc3cc([N+](=O)[O-])ccc23)c2ccc([N+](=O)[O-])cc2n1	FEN1 inh 44.7µM, POLH inh inconclusive, WRN inhibitor inconclusive (no result: POLB inh)
CCOC(=O)C1CCN(C(=O)Nc2ccc3nc(-c4ccco4)c(-c4ccco4)nc3c2)CC1	FEN1 inh inconclusive, POLB inh 1.6µM, POLH inh 2.8µM, Pol kappa inh 16µM, WRN inhibitor 35µM, POLI inh 2.8µM
O=C1CC(=O)CC(c2ccco2)C1	POLB inh inconclusive, POLH inh 17.8µM, Pol kappa inh inconclusive, POLI inh inconclusive
CCC(=O)OC1(C)C(=O)C=C2C=C(c3ccc(C#N)cc3)OC=C2C1=O (configuration not stated)	FEN1 inh inconclusive, POLH inh 45µM, Pol kappa inh inconclusive, WRN inhibitor inconclusive, POLI inh 20µM (no result: POLB inh)
Cc1cccc(Cn2c(=O)n(-c3cc(C)cc(C)c3)c(=O)c3oc4ccccc4c32)c1	none (no result: WRN inhibitor)
O=C(COC(=O)c1cc(-c2cccc3ccccc23)nc2ccccc12)NC1CCS(=O)(=O)C1 (configuration not stated)	FEN1 inh inconclusive, POLB inh 50.1µM, WRN inhibitor 79.4µM, POLI inh inconclusive
COC/C=C/C1=CC2=CC(=O)C(C)(OC(=O)c3cnc4ccccc4n3)C(=O)C2=CN1Cc1ccccc1 (configuration not stated)	POLB inh 10µM, POLH inh 28µM, POLI inh inconclusive
COc1ccc(/C(C)=N/NC(=O)CNC(=O)/C=C\c2ccco2)cc1	POLB inh 25µM, POLI inh 50µM
CCCC(NC(=O)Cc1c(C)c2cc3c(C)c(C)oc3c(C)c2oc1=O)C(=O)N[C@@H](Cc1ccccc1)C(=O)O (some centres not stated)	POLB inh 28µM, POLH inh inconclusive, Pol kappa inh inconclusive, POLI inh inconclusive
CC1CC(C)(C)C2=NCCN21 (configuration not stated)	none (no result: FEN1 inh, POLB inh, Pol kappa inh, POLI inh)
Cc1cc(C)cc(-n2c(SCC(=O)NCc3ccc4c(c3)OCO4)nc3ccccc3c2=O)c1	none
Cc1ccc(S(=O)(=O)N2CCOCC2)cc1NC(=O)Cn1c(=O)ccn(Cc2ccccc2)c1=O	none (no result: POLB inh)
Cc1ccc2nc(CS)[nH]c2c1	none (no result: POLB inh, POLH inh, WRN inhibitor)
COc1ccccc1N1CCN(Cc2cc3c(cc2[N+](=O)[O-])OCO3)CC1	POLI inh inconclusive
O=C(Cc1cccc2ccccc12)N/N=C/c1ccc(OC(=O)/C=C/c2ccco2)cc1	POLB inh 10µM, POLH inh inconclusive, Pol kappa inh inconclusive, POLI inh inconclusive
O=c1cc(-c2ccc(Cl)cc2)[nH][nH]1	POLI inh 1.6µM
O=C(OCC1OC(n2ncc(=O)[nH]c2=O)C(OC(=O)c2ccccc2)C1OC(=O)c1ccccc1)c1ccccc1 (configuration not stated)	POLB inh inconclusive, POLH inh 89µM, Pol kappa inh inconclusive, POLI inh inconclusive
Cc1ccc(CN2CC(C(=O)Nc3cc(S(C)(=O)=O)ccc3Cl)CC2=O)cc1 (configuration not stated)	POLB inh 14µM, POLH inh inconclusive
Cc1cc2oc(=O)c(CC(=O)NCCc3ccccc3)c(C)c2c2occ(C(C)(C)C)c12	none (no result: WRN inhibitor)
CC(C)c1ccc(C2=NC(c3ccncc3)=Nc3ccc(F)cc3N2)cc1	none (no result: POLH inh, WRN inhibitor)
CCOC(=O)C1CCCN(S(=O)(=O)c2cc(-c3cc(C)no3)ccc2C)C1 (configuration not stated)	none (no result: WRN inhibitor)
